Results filed as inconclusive are left out. A call without a number means that no potency is given here. Calls of active or inactive are those of the source. The call rests on the fitted dose curve; in most records, active means well fitted cell-killing curve with a large enough effect in the repeat runs; inconclusive means weak or mixed curves; inactive means no such curve, though single readings can be large or run the other way.
assay: qHTS assay for identifying genotoxic compounds that show differential cytotoxicity against isogenic chicken DT40 cell lines with known DNA damage response pathways - Rad54/Ku70 mutant cell line (AID 743015); conditions: DT40 Rad54/Ku70 mutant viability, CellTiter-Glo, 40 h; series mostly up to 66.8 µM; further: nearly all actives have a fitted effect of over 60% in size
Excerpt: National Center for Advancing Translational Sciences [NCATS]
NIH Chemical Genomics Center [NCGC]
U.S. Environmental Protection Agency [EPA]
National Institutes of Environmental Health Sciences [NIEHS]
National Toxicology Program [NTP]
U.S. Food and Drug Administration [FDA]
DNA repair pathways play a critical role in cellular homeostasis by repairing DNA damage induced by endogenous processes and xenobiotics. Isogenic chicken DT40 cell lines deficient in different DNA repair pathways can be used to identify genotoxic compounds and aid in characterizing the nature of the DNA damage induced. Two DNA repair-deficient cell lines with disrupted genes, Rad54/Ku70 or Rev3, were used to screen the Tox21 10K compound library. Possible genotoxicity was based on the presence of a significant increase in cytotoxicity in one or more of the DNA repair-deficient cell lines compared to that observed in the parental DNA repair-proficient cell line. CellTiter Glo viability assay (Promega, Madison, WI) was used to measure cell viability in these cells after compound treatment. This assay includes the data from the Rad54/Ku70 mutant cell line.
Tox21 Assay Protocol Summary:
300 DT40 mutant cells in 5 uL/well were dispensed into white, solid-bottom 1536-well plates using a Multidrop Combi (ThermoFisher Scientific, Waltham, MA) dispenser. After the assay plates were incubated at 37 C/5% CO2 for approximately 0.5 hour, 23 nL of compounds dissolved in DMSO, positive controls or DMSO only was transferred into the assay plate by a pintool work station (Kalypsys, San Diego, CA). The assay plates were incubated at 37 C/5% CO2 for 40 hours. After 5 uL per well of CellTiter-Glo reagent was added into each well of the assay plates, the plates were incubated for 30 min at room temperature and the luminescence intensity of the plates was measured using a ViewLux (PerkinElmer, Shelton, CT) plate reader.
Potency means the concentration at half of the fitted maximal effect.

SMILES	Potency
CN1CCCC(CC2c3ccccc3Sc3ccccc32)C1 (stereo not given)	8.04 µM (active)
COc1ccccc1Oc1c(NS(=O)(=O)c2ccc(C(C)(C)C)cc2)nc(-c2ncccn2)nc1OCCO	inactive
COc1ncnc(NS(=O)(=O)c2ccc(N)cc2)c1OC	inactive
O=C(O)c1cccc(-c2noc(-c3ccccc3F)n2)c1	inactive
CCCCC(CC)COP(=O)(O)O (stereo not given)	inactive
O=C(Cn1ccnc1[N+](=O)[O-])NCCO	inactive
O=[N+]([O-])c1ccc(O/N=C/c2cc(Br)c(O)c(Br)c2)c([N+](=O)[O-])c1	inactive
O=C(O)CCCCCCCCCCCBr	inactive
CC=C(Cl)Cl	inactive
CCOC(=O)OC(C)OC(=O)[C@@H]1N2C(=O)[C@@H](NC(=O)[C@H](N)c3ccccc3)[C@H]2SC1(C)C (stereo not given in full)	inactive
c1csc(SSc2cccs2)c1	10.9 µM (active)
CCOC(=O)c1ccc(I)cc1	inactive
C=COCC(C)C	inactive
Oc1ccc(Cl)c2cccnc12	6.68 µM (active)
CN1C(C(=O)Nc2ccccn2)=C(O)c2sccc2S1(=O)=O	inactive
CCCCCCCC/C=C\CCCCCCCCCCCC(=O)O	inactive
C=C(C)C(=O)OCCOCCOC(=O)C(=C)C	inactive
C=C/C(C)=C/C/C=C(\C)CCC=C(C)C	48.6 µM (active)
CCC(=O)OC	inactive
C=CC(=O)OCC1CC2CC1C1CCC(COC(=O)C=C)C21 (stereo not given)	19.3 µM (active)

SMILES	Potency
Cc1cc(C)c(N)cc1C	inactive
CC(C)(C)C(=O)C(=O)O	inactive
Nc1cccc2c1CN(C1CCC(=O)NC1=O)C2=O (stereo not given)	inactive
CCCCN1CCCC1C(=O)Nc1c(C)cc(C)cc1C (stereo not given)	29.8 µM (active)
CC(=O)OCCN(CCOC(C)=O)c1ccc(N=Nc2ccc([N+](=O)[O-])cc2C#N)cc1	30.6 µM (active)
Cc1cscn1	inactive
C[C@]12CC[C@@H]3c4ccc(O)cc4CC[C@H]3[C@@H]1CC[C@@H]2OC(=O)CCC1CCCC1	11.9 µM (active)
CN1CC(=O)N2[C@H](c3ccc4c(c3)OCO4)c3[nH]c4ccccc4c3C[C@@H]2C1=O	inactive
CCOc1ccc(Cc2nccc3cc(OCC)c(OCC)cc23)cc1OCC	5.07 µM (active)
CCC(C)(C)OC	inactive
CC(CO)CO	inactive
O=C1c2ccccc2C(=O)C1c1ccc(Br)cc1	inactive
C(=C\c1ccccc1)/c1ccccc1	inactive
C/C=C\C/C=C/CCCCCCCCOC(C)=O	24.3 µM (active)
FC(F)(F)c1ccccc1Cl	inactive
COc1cc(C(=O)NCCCCCC(=O)O)cc(OC)c1OC	inactive
CC(C)c1nc(CN(C)C(=O)N[C@H](C(=O)N[C@@H](Cc2ccccc2)C[C@H](O)[C@H](Cc2ccccc2)NC(=O)OCc2cncs2)C(C)C)cs1	23.7 µM (active)
Cc1cc(=O)c2c(O)c3c(O)cc(=O)c4c3c3c(cc(O)c1c23)C(C)(C)C=4O	1.06 µM (active)
O=C=Nc1ccc(Cl)c(Cl)c1	inactive
Cc1ccc(Cl)c(Nc2ccccc2C(=O)O)c1Cl	inactive

Source: PubChem BioAssay (Tox21)
